In all, about 16,000 compounds went through this assay and about 5,800 (36%) were called active. Roughly 23% stayed inconclusive and do not appear here. This is one part of the list. A number with no mark means an inactive call. Calls come from the whole dose curve; as a rule, active = well fitted curve in the direction sought with a large enough effect; inconclusive = small, poorly fitted or top-dose-only effect, or effect the other way; inactive = no such curve, though single readings can be large or run the other way.
% is set by controls: 0 for no effect and ±100 for the full control effect.

In this experiment the target is Cytochrome P450 2C19 (Homo sapiens) (UniProt P33261). The experiment is described as follows: Cytochrome panel assay with activity outcomes. As to conditions: recombinant CYP, pro-luciferin dealkylation, luminescence, p450-cyp2c19; series mostly up to 57.1 µM.
Cytochrome P450 2C19 (Homo sapiens), sequence (P33261 whole entry, looked up): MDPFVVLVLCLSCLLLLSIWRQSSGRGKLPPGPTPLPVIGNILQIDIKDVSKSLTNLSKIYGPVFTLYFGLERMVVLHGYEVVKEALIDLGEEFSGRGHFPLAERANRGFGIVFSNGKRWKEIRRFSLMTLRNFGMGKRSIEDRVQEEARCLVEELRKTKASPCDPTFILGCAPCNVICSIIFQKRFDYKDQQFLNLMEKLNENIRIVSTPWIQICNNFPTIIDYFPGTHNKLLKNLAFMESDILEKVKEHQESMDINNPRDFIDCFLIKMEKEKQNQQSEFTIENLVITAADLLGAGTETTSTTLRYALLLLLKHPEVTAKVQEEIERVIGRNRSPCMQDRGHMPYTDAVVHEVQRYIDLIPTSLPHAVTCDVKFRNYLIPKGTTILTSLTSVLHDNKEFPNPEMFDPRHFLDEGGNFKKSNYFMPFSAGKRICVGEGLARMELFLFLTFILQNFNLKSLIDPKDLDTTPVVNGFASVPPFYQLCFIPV
`CCNc1ncc2nc(CCc3ccccc3)c(=O)n(Cc3ccc(F)cc3)c2n1`: the AC50 result is “inactive”.

Take `COc1ccccc1CN1CCC2(CC1)CCN(S(=O)(=O)c1ccccc1)CC2`: the AC50 entry is “inactive”.

As to `CO[C@@H]1COC(=O)[C@H](C)NC(=O)[C@@H](C)COC(=O)CCC[C@H]1C`, the activity, negative = inhibition was 15.2% [at 11.4 µM].

Take `O=C(N/N=C/c1ccc(O)cc1)c1csc2ccccc12`: the concentration at half-maximal activity (AC50) is 14.1 µM (active).

`CCC(=O)NC(=S)N1CCN(c2ccc([N+](=O)[O-])cc2Cl)CC1`: the half-maximal activity concentration (AC50) is 2.82 µM (active).

Consider `COc1ccc(-c2nn3cnnc3s2)cc1OC`, for which the AC50 is 8.91 µM (active).

In the case of `c1nc(NCCN2CCOCC2)c2cc(-c3ccoc3)ccc2n1`, the AC50 entry was “inactive”.

As for `O=C(c1ccco1)N1CCC2(CC1)CCN(c1cccc(-c3ccccc3)c1)CC2`, the half-maximal activity concentration (AC50) was 10 µM (active).

As to `CCCCN(Cc1ccccc1)C(=O)c1cnc2n(c1=O)CCS2`, the AC50 result was “inactive”.

`CCN(CC)CCOC(=O)c1cc(Cl)c(N)cc1OC`: the AC50 entry is “inactive”.

Turning to `COc1ccc(C2C(=O)N(CCc3ccccc3)CC(=O)N2C2CCCC2)cc1` (configuration not stated), the AC50 is 11.2 µM (active).

In the case of `COc1cnc(NS(=O)(=O)c2ccc(N)cc2)nc1`, the AC50 result is “inactive”.

With `CCOC(=O)c1sc(NC(=O)CSc2n[nH]c(-c3ccc(Cl)cc3Cl)n2)c(C#N)c1C`, the concentration at half-maximal activity (AC50) is 2.24 µM (active).

With `COc1cccc(Nc2ncc3nc(-c4cc(F)cc(F)c4)c(=O)n(CCC#N)c3n2)c1`, the AC50 entry was “inactive”.

For `CN(C)c1cc[n+](CC(=O)Nc2cc(C(F)(F)F)ccc2Cl)cc1`, the AC50 result was “inactive”.

As to `CN(C)C(=O)/N=N\C(=O)N(C)C`, the AC50 entry is “inactive”.

Consider `CCCn1c(=O)c2c(ncn2C)n(CCC)c1=O`, for which the AC50 result is “inactive”.

As to `c1nc(NC2CCNCC2)c2cc(-c3ccc4c(c3)OCO4)ccc2n1`, the AC50 result is “inactive”.

`CNc1cnn(-c2ccccc2)c(=O)c1Cl`: the AC50 entry was “inactive”.

In the case of `O=C(O)[C@@H](O)[C@@H](O)[C@@H](O[C@H]1O[C@@H](CO)[C@@H](O)[C@@H](O)[C@@H]1O)[C@@H](O)CO`, the activity, negative = inhibition was 12.8% [at 25.6 µM].

With `CCNc1ncc2ncc(=O)n(C[C@H]3CCCO3)c2n1`, the AC50 result was “inactive”.

Regarding `Cc1ccc(S(=O)(=O)Nc2nc3ccccc3nc2N2CCc3ccccc3C2)cc1`, the concentration at half-maximal activity (AC50) was 5.01 µM (active).

Take `CC(C)=CCC/C(C)=C/CO/N=C1/C[C@@H](O)[C@@H](O)[C@@H]2[C@@H]3C(=O)N(C(C)(C)C)C(=O)[C@H]3CC[C@H]12`: the activity, negative = inhibition is 12.2% [at 11.4 µM].

Take `CN1c2ccccc2C(C)(C)C12C=Nc1c(cc(N3CCOCC3)c3ccccc13)O2` (configuration not stated): the AC50 is 3.55 µM (active).

`CCOc1ccc(-n2c(SCC(=O)Nc3ccc(OC)cc3)nc3c(c2=O)SCC3)cc1`: the concentration at half-maximal activity (AC50) is 7.08 µM (active).

Turning to `COC(=O)c1cc(C(=O)c2cccc(Cl)c2Cl)cn1C`, the concentration at half-maximal activity (AC50) is 1.26 µM (active).

On to `CNC(=O)Oc1ccc2c(c1)[C@@]1(C)CCN(C)[C@@H]1N2C`, for which the AC50 entry is “inactive”.

For the compound `Cc1cc(C)c2c(-n3cccc3)n[nH]c2n1`, the concentration at half-maximal activity (AC50) was 5.01 µM (active).

`OC[C@@H]1O[C@H](O)[C@@H](Cl)[C@H](O)[C@@H]1O`: the AC50 entry was “inactive”.

For the compound `Cc1ccc(S(=O)(=O)NC(=O)c2cccn2C)cc1`, the AC50 result is “inactive”.

On to `O=C(c1ccc2c(c1)N(Cc1ccc(F)cc1)C(=O)CS2)N1CCOCC1`, for which the AC50 was 7.08 µM (active).

For the compound `COc1ccc2c(c1)-c1c(sn(-c3ccc(OC)c(OC)c3)c1=S)C(C)(C)N2`, the AC50 is 6.31 µM (active).

As to `COC(=O)C(CCSC)NC(=O)c1cccc([N+](=O)[O-])c1` (configuration not stated), the AC50 is 14.1 µM (active).

As to `OCCN(CO)CO`, the activity, negative = inhibition is 0.957% [at 11.4 µM].

Take `CNC(=S)NNC(=O)c1sccc1OCc1ccc(C)cc1`: the AC50 was 5.01 µM (active).

As for `O=C(c1ccc(C(F)(F)F)cc1)c1c[nH]c(C(=O)NCCCn2ccnc2)c1`, the AC50 is 0.631 µM (active).

`O=C(Cc1ccccc1)N/N=C/c1ccccc1OCc1ccc(Cl)cc1`: the AC50 is 4.47 µM (active).

As for `NCCCNCCCCNCCCN`, the AC50 is 7.94 µM (active).

Consider `Cc1ccc(-n2nnnc2SCC(=O)NNC(=O)c2ccco2)c(C)c1`, for which the AC50 result was “inactive”.

In the case of `Cc1ccc(S(=O)(=O)NCc2ccccc2)cc1`, the AC50 entry is “inactive”.

Take `C(=C1/CCCC2=C1Nc1ncnn1C2c1ccccc1)/c1ccccc1` (configuration not stated): the AC50 entry was “inactive”.

Consider `CCOC(=O)COc1c(C=O)cc(Br)cc1OC`, for which the half-maximal activity concentration (AC50) is 6.31 µM (active).

`COc1ncc2nc(-c3cn(C)c4ccccc34)c(=O)n(CCC#N)c2n1`: the AC50 result is “inactive”.

For the compound `COc1ccc(/C=N/NC(=O)c2ccn[nH]2)cc1COc1ccc(Cl)cc1`, the AC50 was 2 µM (active).

`CC1=CC(C)(C)NC(=S)N1c1cccc(C)c1`: the AC50 was 3.98 µM (active).

As for `CC(=O)Nc1ccc(S(=O)(=O)N=S(C)C)cc1`, the activity, negative = inhibition was 14.7% [at 11.4 µM].

Consider `COc1ccc2c(c1OC)C(=O)N(C(C)C(=O)O)C2=O` (configuration not stated), for which the AC50 entry was “inactive”.

With `O=C(C[n+]1cccc(NC(=O)c2ccccc2)c1)c1ccc(NC(=O)c2ccccc2)cc1`, the AC50 is 39.8 µM (active).

On to `O=C(O)/C=C\c1cnc[nH]1`, for which the AC50 entry is “inactive”.

Consider `COc1cc(CNCc2cccs2)cc(Br)c1OC`, for which the AC50 was 2.51 µM (active).

For the compound `O=C(c1ccc(Cl)cc1)N1CCN(C(=O)c2ccco2)CC1`, the AC50 result is “inactive”.

In the case of `Cc1cc(C)c(S(=O)(=O)Nc2ccccc2C(F)(F)F)c(C)c1`, the concentration at half-maximal activity (AC50) was 0.1 µM (active).

With `CC(O)(CS(=O)(=O)Cc1ccccc1Cl)C(=O)Nc1cccc(C(F)(F)F)c1` (configuration not stated), the AC50 was 2.82 µM (active).

With `CCC(=O)c1ccc(OCC(O)CN(CCc2ccccc2)Cc2ccccc2)cc1` (configuration not stated), the AC50 was 1.12 µM (active).

Consider `CSc1cccc(NC(=O)Nc2ccc(Cl)cc2)c1`, for which the half-maximal activity concentration (AC50) is 2 µM (active).

Consider `CN(C)c1ccc(-c2cc(N(C)Cc3ccco3)ncn2)cc1`, for which the concentration at half-maximal activity (AC50) is 10 µM (active).

With `c1ccc(NN(Cc2cnccn2)c2ccccc2)cc1`, the AC50 is 2 µM (active).

Consider `N#Cc1ccc(-c2ccccc2)nc1SCC(=O)c1cccc(Cl)c1`, for which the half-maximal activity concentration (AC50) was 2.24 µM (active).

Turning to `CC(=O)NCCC(=O)Nc1sc2c(c1-c1nc3ccccc3[nH]1)CCCC2`, the concentration at half-maximal activity (AC50) was 14.1 µM (active).

Regarding `O=C(C[C@@H](c1ccccc1)N1CCCCC1)c1ccccc1`, the concentration at half-maximal activity (AC50) is 2.51 µM (active).

As to `Cc1noc(C)c1-c1cncnc1NCc1ccccc1`, the AC50 result was “inactive”.

Regarding `Cc1cccc(CNc2ncnc3ccc(-c4ccc5c(c4)OCO5)cc23)c1`, the AC50 is 5.01 µM (active).

The values are drawn from PubChem BioAssay AID1851 (National Center for Advancing Translational Sciences (NCATS), 2009).
